CtBP-E1A blk = qHTS Assay for Inhibitors of the CtBP/E1A Interaction; CtBP / adenovirus E1A interaction (AlphaScreen); AlphaScreen GST-E1A/His-CtBP binding, 1536-well; active compounds read low; activity change, % (concentration not given with the values); hit rate 0.49% among 340,000; AID 651724, 2012; in the data active = activity change below about -65%; inconclusive = mostly about -30% to -63%; also: % is scaled to controls: 0 for no effect and ±100 for the full control effect
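GST-E1A and His-tagged CtBP (125 nM each as 5X stock) were preincubated with pin-transferred compound for 2 h at 37 °C in the dark, then glutathione donor and nickel acceptor beads were added for 1 h before AlphaScreen reading.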
Six1-Eya2 blk = qHTS Assay for Inhibitors of the Six1/Eya2 Interaction; Homeobox protein SIX1 (Homo sapiens) + Protein phosphatase EYA2 (Homo sapiens), …; AlphaScreen GST-Six1/His-Eya2 binding, biochemical; active compounds read low; activity change, % (concentration not given with the values); hit rate 0.56% among 360,000; AID 651725, 2012; in the data active = activity change below about -65%; inconclusive = mostly about -30% to -63%; also: % is scaled to controls: 0 for no effect and ±100 for the full control effect
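Compounds are tested against tagged Six1 and Eya2 proteins bridged by glutathione donor and nickel acceptor beads; after a one-hour incubation at 37 °C without light, AlphaScreen emission is recorded.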
BAZ2B inh = qHTS Assay for Inhibitors of BAZ2B. Bromodomain adjacent to zinc finger domain protein 2B (Homo sapiens), Q9UIF8. AlphaScreen BAZ2B-H3K14Ac peptide displacement. Potency, µM (highest dose often 114 µM), without a hit: at the top dose activity change, negative = inhibition, hits mostly inhibitors. hit rate 4.4% among 360,000. AID 504333, 2011; also: potency is read from the fitted curve at half-maximal effect; % is scaled to controls: 0 for no effect and ±100 for the full control effect; nearly all actives have a fitted effect of over 60% in size
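Inhibition is scored as reduced AlphaScreen emission. The BAZ2B/b-H3(5-23)K14Ac complex (50 nM each) in PBS pH 7.4, 0.01% Tween-20 meets compound (up to 110 uM) for 30 min at RT before bead addition.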
JMJD2A Tudor = qHTS Assay for Inhibitors of JMJD2A-Tudor Domain | Lysine-specific demethylase 4A (Homo sapiens), O75164 | AlphaScreen JMJD2A-Tudor / H3K4me3 peptide binding | hit rate 4.4% among 390,000 | Potency, µM (series often up to 114 µM), inactives show top-dose activity change, negative = inhibition, actives largely listed as inhibitors | AID 504339, 2011; also: potency is read from the fitted curve at half-maximal effect; % is scaled to controls: 0 for no effect and ±100 for the full control effect; nearly all actives have a fitted effect of over 50% in size
G9a block = qHTS Assay for Inhibitors of Histone Lysine Methyltransferase G9a | Histone-lysine N-methyltransferase EHMT2 (Homo sapiens), Q96KQ7 | G9a H3K9 monomethylation, AlphaScreen, 2 h | Potency, µM (series often up to 102 µM), inactives show at the top dose activity, negative = inhibition, most hits filed as inhibitors | hit rate 8.8% among 350,000 | AID 504332, 2011; also: potency is read from the fitted curve at half-maximal effect; % is scaled to controls: 0 for no effect and ±100 for the full control effect; nearly all actives have a fitted effect of over 75% in size
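Quantitative HTS format: methyltransferase activity on a biotin-tagged H3K9 peptide is measured by AlphaScreen, using a rabbit anti-monomethyl-H3K9 antibody with streptavidin donor and anti-IgG acceptor beads. Final levels are 20 nM enzyme, 500 nM peptide, 20 uM SAM; 2 h RT.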
HP1b binding inh = HTS for Inhibitors of HP1-beta Chromodomain Interactions with Methylated Histone Tails | AlphaScreen HP1-beta / biotin-H3K9me3 peptide binding | Potency, µM (series often up to 114 µM), for the others: top-dose activity change, negative = inhibition, hits mostly inhibitors | hit rate 0.56% among 390,000; also: potency is read from the fitted curve at half-maximal effect; nearly all actives have a fitted effect of over 70% in size
Target sequence (P83916 whole entry, looked up): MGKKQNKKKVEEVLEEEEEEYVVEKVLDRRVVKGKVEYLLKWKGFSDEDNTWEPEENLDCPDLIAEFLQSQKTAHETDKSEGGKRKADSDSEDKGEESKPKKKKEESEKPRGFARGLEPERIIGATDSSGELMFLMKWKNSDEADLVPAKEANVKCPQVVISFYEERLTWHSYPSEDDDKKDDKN
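Compound inhibition of the preformed complex between 50 nM HP1-beta and 50 nM biotinylated H3K9me3 peptide was read by AlphaScreen. Buffer was PBS pH 7.4 with 0.01% Tween-20. Incubations ran 30 min at room temperature, with 10 ug/mL donor/acceptor beads.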
The depositor's hits bear a star; u = inconclusive; x = not tested or not shown; [ ] = dose if it differs, or a comment. Only some compounds are listed: those with a hit (about 10% of all), similar ones and a draw of the others. Unless noted, calls follow the shape of the dose curve; as a rule, active = well fitted inhibition curve with a large enough effect; inconclusive = small, poorly fitted or top-dose-only effect; inactive = no such curve, though single readings can be large or run the other way.

SMILES	CtBP-E1A blk	Six1-Eya2 blk	BAZ2B inh	JMJD2A Tudor	G9a block	HP1b binding inh
O=C(Cc1ccc(S(=O)(=O)N2CCOCC2)s1)Nc1ccccc1Br	x	-3.0	70.8µM*	u	x	-6.3%
CCC(=O)Nc1ccc(C(=O)COC(=O)c2nc3nccc(C)n3n2)cc1	5.7	-20.6	10µM*	39.8µM*	4.9%[12.7 µM]	u
CC(C)n1c(=O)c2oc3ccccc3c2n(Cc2ccccc2F)c1=O	x	x	-11.9%	-7.7%	0.3%[59 µM]	23.2%
Cc1cc(C(=O)COC(=O)c2ccc(Cl)c(S(N)(=O)=O)c2)c(C)n1C1CC1	-13.1	-11.3	u	u	50.1µM*	u
COc1cc(F)c(S(=O)(=O)N2CCN(S(=O)(=O)c3cccs3)CC2)c(F)c1	x	x	x	-6.1%	x	x
O=C(NNc1nc2cc3c(cc2s1)OCO3)c1cccc(F)c1	-0.9	-11.4	-4.6%	-14.9%	8.91µM*	31.6%
